# Experimental data as given in PubChem BioAssay AID1159580 (chemical genetic matrix, 2015).
# Several values for one entry are separate records, joined by “and”; a condition that tells them apart may be missing. Identical values can stand only once. In all, about 5,500 compounds went through this assay and about 2,000 (36%) were called active. About 18% were inconclusive and are not listed. The list shows a part of the results. Values without a mark were called inactive. No stated cut-off is given here; in the data, active means normalized growth mostly below about 0.91 (no sharp cut-off); inconclusive means no clear call, values can overlap the other calls; inactive means mostly above about 0.92.
# Test: chemical genetic growth profiling, strain panel (AID 1159580);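 further: tested at 20 µM; growth read once vehicle control cultures reached saturation at 30 °C; 1 = growth at the plate median or of vehicle wells; lower values mean less growth of the strain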
# Conditions: S. cerevisiae deletion strains, growth OD
compound,measurement,setting,value
CC(CN(C)C)CN1c2ccccc2CCc2ccccc21 (stereo not given),normalized growth,"locus YAL013W, strain DEP1, hits give low values",1
same,normalized growth,"locus YAL021C, strain ccr4, hits give low values",0.893 (active)
same,normalized growth,"locus YAL026C, strain drs2, hits give low values",0.982
same,normalized growth,"locus YAL030W, strain snc1, hits give low values",0.977
same,normalized growth,"locus YAL040C, strain CLN3, hits give low values",1.03
same,normalized growth,"locus YBL061C, strain skt5, hits give low values",0.984
same,normalized growth,"locus YBR009C, strain hhf1, hits give low values",0.972
same,normalized growth,"locus YBR021W, strain FUR4, hits give low values",1.01
same,normalized growth,"locus YBR023C, strain chs3, hits give low values",0.975
same,normalized growth,"locus YBR171W, strain sec66, hits give low values",0.963
same,normalized growth,"locus YBR229C, strain ROT2, hits give low values",1.01
same,normalized growth,"locus YBR231C, strain swc5, hits give low values",0.976
same,normalized growth,"locus YBR279W, strain paf1, hits give low values",0.988
same,normalized growth,"locus YCL011C, strain gbp2, hits give low values",0.973
same,normalized growth,"locus YCL016C, strain dcc1, hits give low values",0.974
same,normalized growth,"locus YCL029C, strain bik1, hits give low values",1.02
same,normalized growth,"locus YCL061C, strain MRC1 (second series), hits give low values",1.01
same,normalized growth,"locus YCL061C, strain MRC1, hits give low values",0.986
same,normalized growth,"locus YCL069W, strain vba3, hits give low values",0.969
same,normalized growth,"locus YCR088W, strain abp1, hits give low values",0.977
same,normalized growth,"locus YDL005C, strain med2, hits give low values",0.973
same,normalized growth,"locus YDL035C, strain GPR1, hits give low values",1.01
same,normalized growth,"locus YDL040C, strain nat1, hits give low values",0.976
same,normalized growth,"locus YDL074C, strain BRE1, hits give low values",1.02
same,normalized growth,"locus YDL101C, strain DUN1, hits give low values",1
same,normalized growth,"locus YDL134C, strain PPH21, hits give low values",1.01
same,normalized growth,"locus YDL185W, strain tfp1, hits give low values",1.02
same,normalized growth,"locus YDL192W, strain arf1, hits give low values",1.01
same,normalized growth,"locus YDR001C, strain nth1, hits give low values",0.977
same,normalized growth,"locus YDR069C, strain doa4, hits give low values",0.921
same,normalized growth,"locus YDR101C, strain arx1, hits give low values",1.02
same,normalized growth,"locus YDR137W, strain rgp1, hits give low values",1.2 [resistant] (active)
same,normalized growth,"locus YDR150W, strain NUM1, hits give low values",1.02 and 1.01
same,normalized growth,"locus YDR159W, strain sac3, hits give low values",0.977
same,normalized growth,"locus YDR162C, strain NBP2, hits give low values",1.01
same,normalized growth,"locus YDR195W, strain ref2",0.999
same,normalized growth,"locus YDR297W, strain sur2, hits give low values",0.975
same,normalized growth,"locus YDR318W, strain mcm21, hits give low values",1.02
same,normalized growth,"locus YDR334W, strain swr1, hits give low values",0.946
same,normalized growth,"locus YDR335W, strain msn5, hits give low values",0.975
same,normalized growth,"locus YDR363W, strain ESC2, hits give low values",0.993
same,normalized growth,"locus YDR388W, hits give low values",1.02
same,normalized growth,"locus YDR392W, strain spt3, hits give low values",0.96
same,normalized growth,"locus YDR502C, strain sam2, hits give low values",1.03
same,normalized growth,"locus YEL003W, strain gim4, hits give low values",0.965
same,normalized growth,"locus YEL037C, strain rad23, hits give low values",0.954
same,normalized growth,"locus YEL061C, strain CIN8 (second series), hits give low values",0.96
same,normalized growth,"locus YEL061C, strain CIN8, hits give low values",1.01
same,normalized growth,"locus YER002W, strain NOP16, hits give low values",1.01
same,normalized growth,"locus YER015W, strain faa2, hits give low values",0.961
same,normalized growth,"locus YER016W, strain bim1, hits give low values",0.975
same,normalized growth,"locus YER110C, hits give low values",1.02
same,normalized growth,"locus YER111C, strain swi4, hits give low values",0.974
same,normalized growth,"locus YER155C, strain BEM2 (second series), hits give low values",0.948
same,normalized growth,"locus YER155C, strain BEM2, hits give low values",1
same,normalized growth,"locus YER167W, strain BCK2, hits give low values",1.01
same,normalized growth,"locus YFR010W, strain ubp6, hits give low values",0.954
same,normalized growth,"locus YGL078C, strain dbp3, hits give low values",1.01
same,normalized growth,"locus YGL086W, strain mad1, hits give low values",1.01
same,normalized growth,"locus YGL167C, strain pmr1, hits give low values",0.98
same,normalized growth,"locus YGL173C, strain kem1, hits give low values",0.972
same,normalized growth,"locus YGL227W, strain vid30, hits give low values",0.978
same,normalized growth,"locus YGL240W, strain doc1, hits give low values",0.969
same,normalized growth,"locus YGL248W, strain PDE1, hits give low values",0.996
same,normalized growth,"locus YGL253W, strain hxk2, hits give low values",0.977
same,normalized growth,"locus YGR078C, strain PAC10, hits give low values",1.01
same,normalized growth,"locus YGR135W, strain pre9, hits give low values",1.02
same,normalized growth,"locus YGR229C, strain SMI1, hits give low values",0.978
same,normalized growth,"locus YGR252W, strain gcn5, hits give low values",0.97
same,normalized growth,"locus YHR013C, strain ard1, hits give low values",0.833 (active)
same,normalized growth,"locus YHR027C, strain rpn1, hits give low values",0.966
same,normalized growth,"locus YHR030C, strain SLT2, hits give low values",1.02 and 0.988
same,normalized growth,"locus YHR079C, strain IRE1 (second series), hits give low values",1.01
same,normalized growth,"locus YHR079C, strain IRE1, hits give low values",0.981
same,normalized growth,"locus YHR094C, strain hxt1, hits give low values",1.01
same,normalized growth,"locus YHR129C, strain ARP1, hits give low values",1.01
same,normalized growth,"locus YHR142W, strain chs7, hits give low values",0.971
same,normalized growth,"locus YHR200W, strain rpn10, hits give low values",1.03
same,normalized growth,"locus YIL066C, strain RNR3, hits give low values",1
same,normalized growth,"locus YIL073C, strain SPO22, hits give low values",1.07
same,normalized growth,"locus YIL125W, strain kgd1, hits give low values",1.01
same,normalized growth,"locus YIR030C, strain dcg1, hits give low values",1.01
same,normalized growth,"locus YJL092W, strain hpr5, hits give low values",0.936
same,normalized growth,"locus YJL095W, strain BCK1 (second series), hits give low values",0.984
same,normalized growth,"locus YJL095W, strain BCK1, hits give low values",0.984 and 0.986
same,normalized growth,"locus YJL115W, strain asf1, hits give low values",0.957
same,normalized growth,"locus YJL129C, strain trk1, hits give low values",0.973
same,normalized growth,"locus YJL134W, strain LCB3, hits give low values",1
same,normalized growth,"locus YJL154C, strain vps35, hits give low values",0.978
same,normalized growth,"locus YJL164C, strain tpk1, hits give low values",0.973
same,normalized growth,"locus YJL166W, strain qcr8, hits give low values",0.963
same,normalized growth,"locus YJL168C, strain set2, hits give low values",1.02
same,normalized growth,"locus YJL187C, strain SWE1 (second series), hits give low values",0.988
same,normalized growth,"locus YJL187C, strain SWE1, hits give low values",0.965
same,normalized growth,"locus YJR043C, strain POL32, hits give low values",1
